{"source": "PubChem BioAssay (EPA / NIEHS)", "note": "Active and inactive are the calls of the source. Rule for the calls: active = hit-call score of the fitted dose curve at least 0.9, where 1 is the maximum; inactive = score below 0.9.", "data": [{"read-out": "matrix metalloproteinase-10 (MMP10), MMP10 (gene 4319)", "experiment": "LTEA_HepaRG_MMP10: Life Technologies and Expression Analysis (LTEA) Assay for matrix metalloproteinase-10 (MMP10) using HepaRG (AID 2283517)", "conditions": "mRNA level, 48 h; actives raise or lower the signal", "procedure": "LTEA_HepaRG is a cell based, multiplexed-readout assay that uses HepaRG, a human liver cell line, with measurements taken at 48 hours after chemical dosing on a 96-well plate.LTEA_HepaRG_MMP10 is one of 102 assay component(s) measured in the LTEA HepaRG cell culture assay. It is a marker of Fibrosis.Data from the assay component LTEA_HepaRG_MMP10 was analyzed into 1 endpoint. This assay endpoint, LTEA_HepaRG_MMP10, was analyzed with bidirectional fitting relative to DMSO as the negative control and baseline of activity. Using a type of inducible reporter, measures of mRNA induction for gain or loss-of-signal activity can be used to understand regulation of transcription factor activity. To generalize the intended target to other relatable targets, this assay endpoint is annotated to the protease intended target family, where the subfamily is matrix metalloproteinase.\nA total of 1060 chemcials from the ToxCast library were tested in eight-point concentration-response experiments. Cell culture and cytotoxicity assays were conducted at Thermo Fisher Scientific's Custom Services facility (Madison, WI). A single lot of human HepaRG cells (Thermo Fisher Scientific, Frederick, MD) was used for the cell culture experiments. 96-well format collagen type I coated plates of human HepaRG cells were prepared using established methods. Briefly, cryopreserved HepaRG cells were thawed, plated at a density of approximately 100,000 cells/well in HepaRG Thaw, Plate, and General Purpose media (HPRG770, Thermo Fisher Scientific), and incubated for 48 hours. 0.5% DMSO was selected as vehicle control to balance the requisite need of DMSO in HepaRG cultures to maintain differentiation (for example, baseline metabolism, proportions of hepatocytes vs. cholangiocytes), while enabling further hepatic receptor pathway activation (for example, PXR and CAR) in response to chemical exposure. 48 hours after plating, the culture medium was replaced with HepaRG Serum-Free Incudtion Media. Cells were exposed to each test chemical in duplicate and maintained in CO2 incubators for another 48 hours. Chemical plates were thawed to room temperature and 200x concentrations of treatment groups were prepared. 8-point conentration-reponse curves were made with the highest exposure at 100 uM, followed by half-log dilutions, all in 0.5% DMSO. Each test plate contained variouse controls, induction positive controls (1mM phenobarbital), cytotoxicity positive controls ([…] aflatoxin B1), vehicle controls (0.5% DMSO), and total lysis controls (0.5% DMSO). Cell morphology images were taken using an Essen IncuCyte FLR automated microscope, with six 96-well plates imaged in about 24 minutes. Images were captured and exported and JPEG files. Spent culture media was transfered to black-well plates for the LDH assay, and remaining media was sorted at -80 C for later use. Cells were treated with RLT buffer and frozen until shipped for gene expression analysis. Total RNA was isolated from the cell suspension in 75 uL of Buffer RLT (Qiagen, Germantown, MD 20874) by Quintiles/Expression Analysis (Durham, NC) using a custom isolation procedure. Total RNA from each plate well was transferred to a preamplification plate. Fluidigm's 96.96 Dynamic ArrayTM (Fluidigm, Amsterdam, the Netherlands) technology was used for gene expression analyses by quantitative reverse transcription polymerase chain reaction (qRT-PCR, performed by Quintiles/Expression Analysis, Durham, NC)89. Standard TaqManTM Assays (Applied Biosystems/ThermoFisher Scientific, Foster City, CA) were used to assess the expression of 93 genes selected based on their selectivity and sensitivity to important hepatic receptors known to be modulated by environmental chemicals; importance in human hepatocyte functionality; and hepatotoxicity. […]", "values": [{"smiles": "CS(=O)(=O)NC(=O)c1cc(Oc2ccc(C(F)(F)F)cc2Cl)ccc1[N+](=O)[O-]", "outcome": "inactive"}, {"smiles": "Cc1cccc(N)c1N", "outcome": "inactive"}, {"smiles": "C[C@]12C=CC3=C4CCC(=O)C=C4CC[C@H]3[C@@H]1CC[C@@H]2O", "outcome": "inactive"}, {"smiles": "N#CC(Br)(Br)C(N)=O", "outcome": "inactive"}, {"smiles": "c1ccc(C2CO2)cc1", "note": "(stereo not given)", "outcome": "inactive"}, {"smiles": "ClCCOCCCl", "outcome": "inactive"}, {"smiles": "CC(C)COC(=O)c1ccccc1C(=O)OCC(C)C", "outcome": "inactive"}, {"smiles": "O=C(Oc1ccc(Br)cc1)N1CCN2CCC1CC2", "outcome": "inactive"}, {"smiles": "CN(C)C(=O)Nc1ccc(Cl)cc1", "outcome": "inactive"}, {"smiles": "CCCCCCCCCCCCCN1CC(C)OC(C)C1", "note": "(stereo not given)", "outcome": "inactive"}, {"smiles": "CCCCCCCCn1sccc1=O", "AC50": "76.6 µM (active)"}, {"smiles": "CN(C)c1ccccc1", "outcome": "inactive"}, {"smiles": "Cc1ccc(N)c(N)c1", "outcome": "inactive"}, {"smiles": "Nc1ccc(Oc2ccc(N)cc2)cc1", "outcome": "inactive"}, {"smiles": "Clc1ccc(C(c2ccc(Cl)cc2)C(Cl)(Cl)Cl)cc1", "outcome": "inactive"}, {"smiles": "ClC1=C(Cl)C2(Cl)C3C(Cl)C=CC3C1(Cl)C2(Cl)Cl", "note": "(stereo not given)", "outcome": "inactive"}, {"smiles": "OCCCl", "outcome": "inactive"}, {"smiles": "CCC(C)c1ccc(O)cc1", "note": "(stereo not given)", "outcome": "inactive"}, {"smiles": "O=[N+]([O-])C(Br)(CO)CO", "outcome": "inactive"}, {"smiles": "OCCOCCO", "outcome": "inactive"}, {"smiles": "C[N+](C)(C)CC1CO1", "note": "(stereo not given)", "outcome": "inactive"}, {"smiles": "CO[C@@H]1[C@H](OC(=O)NC(=O)CCl)CC[C@]2(CO2)[C@H]1[C@@]1(C)O[C@@H]1CC=C(C)C", "outcome": "inactive"}, {"smiles": "COc1cc(C=O)cc2c1[C@H](COC(N)=O)[C@]1(OC(C)=O)ON2C[C@H]2[C@@H]1N2C(C)=O", "AC50": "1.58 µM (active)"}, {"smiles": "CC(C)(OOC(C)(C)c1ccccc1)c1ccccc1", "outcome": "inactive"}, {"smiles": "ClC1=C(Cl)[C@]2(Cl)[C@H]3[C@H]([C@@H]4C=C[C@H]3C4)[C@@]1(Cl)C2(Cl)Cl", "outcome": "inactive"}, {"smiles": "CC(O)CCO", "note": "(stereo not given)", "outcome": "inactive"}, {"smiles": "Clc1ccc(Cl)c(Cl)c1", "outcome": "inactive"}, {"smiles": "CCCCC(CC)COC(=O)c1ccc(C(=O)OCC(CC)CCCC)c(C(=O)OCC(CC)CCCC)c1", "note": "(stereo not given)", "outcome": "inactive"}, {"smiles": "O=[N+]([O-])c1ccc(Oc2ccc(Cl)cc2Cl)cc1", "outcome": "inactive"}, {"smiles": "Cc1ccc(N)cc1", "outcome": "inactive"}, {"smiles": "CC(C)(O)c1cnn2c(-c3ccc(F)c(-c4c(F)cccc4C#N)c3)cnc2n1", "outcome": "inactive"}, {"smiles": "O=P(OCCCl)(OCCCl)OCCCl", "outcome": "inactive"}, {"smiles": "CC(C)(C)OOC(=O)c1ccccc1", "outcome": "inactive"}, {"smiles": "CCN(CC)N=O", "outcome": "inactive"}, {"smiles": "OCCCBr", "outcome": "inactive"}, {"smiles": "c1ccc2c(c1)-c1cccc3cccc-2c13", "outcome": "inactive"}, {"smiles": "O=C1CCCO1", "outcome": "inactive"}, {"smiles": "CCOc1cccc(C2(N3CCN(c4ccccc4)CC3)CCC(C)CC2)c1", "note": "(stereo not given)", "outcome": "inactive"}, {"smiles": "CCCCCCCCOC(=O)c1ccc(C(=O)OCCCCCCCC)c(C(=O)OCCCCCCCC)c1", "outcome": "inactive"}, {"smiles": "CN(C)c1ccc(C(=O)c2ccc(N(C)C)cc2)cc1", "outcome": "inactive"}]}]}
